# According to PMC7862700, “An all-to-all approach to the identification of sequence-specific readers for epigenetic DNA modifications on cytosine”:
# Experiments:
# Test in all cases: DAPPL (digital affinity profiling via proximity ligation, sequencing); 10 mM Tris-HCl pH 7.5, 50 mM NaCl, 1 mM DTT, 4% glycerol, room temperature, 30 min; GST-TFs on glutathione beads, 16-mer random dsDNA library, 0.1% formaldehyde crosslink after washing; high values mean tight binding
# FEV = target: T1, FEV (Homo sapiens, UniProt Q99581 1-238); settings: protein: recombinant; tags: N-terminal GST; dsDNA, one strand shown
# T1 sequence: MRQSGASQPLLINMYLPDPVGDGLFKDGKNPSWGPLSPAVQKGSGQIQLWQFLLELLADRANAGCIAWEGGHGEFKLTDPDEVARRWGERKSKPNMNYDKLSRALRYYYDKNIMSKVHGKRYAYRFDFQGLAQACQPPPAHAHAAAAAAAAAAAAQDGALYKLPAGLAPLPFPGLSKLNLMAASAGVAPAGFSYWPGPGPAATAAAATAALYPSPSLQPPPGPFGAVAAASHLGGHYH
# Outline: (§1)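 Sequencing on an Illumina NextSeq500 followed washing, crosslinking with 0.1% formaldehyde, proximity ligation (BsaI/T4 ligase, 1 h, 37 °C) and PCR amplification of pools that had been incubated for 30 min at room temperature with 200 nmole of a random double-stranded 16-mer DNA library in Tris/NaCl/DTT/glycerol buffer. Each pool held DNA-barcoded human transcription factors, expressed in yeast as GST fusions and captured on glutathione beads, plus a tag-only sample. Binding signal is a hexamer's read frequency for a factor divided by its frequency in the tag-only sample.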
# ETV5 = ETV5 (Homo sapiens, UniProt P41161 1-510); settings: protein: recombinant; tags: N-terminal GST; dsDNA, one strand shown
# Outline: as §1
# HSF1 = HSF1 (Homo sapiens, UniProt Q00613 1-529); settings: protein: recombinant; tags: N-terminal GST; chain copies: 3; dsDNA, one strand shown
# Outline: as §1
# SPIC = target: T2, SPIC (Homo sapiens, UniProt Q8N5J4 1-248); settings: protein: recombinant; tags: N-terminal GST; dsDNA, one strand shown
# T2 sequence: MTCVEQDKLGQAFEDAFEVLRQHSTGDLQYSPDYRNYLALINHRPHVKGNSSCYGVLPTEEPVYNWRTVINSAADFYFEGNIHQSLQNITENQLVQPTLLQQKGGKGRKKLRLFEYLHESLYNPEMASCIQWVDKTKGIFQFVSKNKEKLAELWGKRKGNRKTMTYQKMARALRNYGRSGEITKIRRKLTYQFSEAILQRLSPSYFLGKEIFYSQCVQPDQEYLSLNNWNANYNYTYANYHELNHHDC
# Outline: as §1
# ELF4 = ELF4 (Homo sapiens, UniProt Q99607 1-663); settings: protein: recombinant; tags: N-terminal GST; dsDNA, one strand shown
# Outline: as §1
# ELK4 = target: T3, ELK4 (Homo sapiens, UniProt P28324-2 1-405); settings: protein: recombinant; tags: N-terminal GST; dsDNA, one strand shown
# T3 sequence: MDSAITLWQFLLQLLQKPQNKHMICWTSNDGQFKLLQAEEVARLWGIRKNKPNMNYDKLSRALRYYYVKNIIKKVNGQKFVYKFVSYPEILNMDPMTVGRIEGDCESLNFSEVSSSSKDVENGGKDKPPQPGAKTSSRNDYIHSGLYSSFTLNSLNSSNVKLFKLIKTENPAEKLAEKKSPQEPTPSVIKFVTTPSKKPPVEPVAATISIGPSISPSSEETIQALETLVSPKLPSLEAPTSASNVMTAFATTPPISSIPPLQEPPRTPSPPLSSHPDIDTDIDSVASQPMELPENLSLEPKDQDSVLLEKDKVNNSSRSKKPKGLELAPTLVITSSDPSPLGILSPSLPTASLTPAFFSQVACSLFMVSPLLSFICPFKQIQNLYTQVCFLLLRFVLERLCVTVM
# Outline: as §1
# ETV2 = target: T4, ETV2 (Homo sapiens, UniProt O00321 1-342); settings: protein: recombinant; tags: N-terminal GST; dsDNA, one strand shown
# T4 sequence: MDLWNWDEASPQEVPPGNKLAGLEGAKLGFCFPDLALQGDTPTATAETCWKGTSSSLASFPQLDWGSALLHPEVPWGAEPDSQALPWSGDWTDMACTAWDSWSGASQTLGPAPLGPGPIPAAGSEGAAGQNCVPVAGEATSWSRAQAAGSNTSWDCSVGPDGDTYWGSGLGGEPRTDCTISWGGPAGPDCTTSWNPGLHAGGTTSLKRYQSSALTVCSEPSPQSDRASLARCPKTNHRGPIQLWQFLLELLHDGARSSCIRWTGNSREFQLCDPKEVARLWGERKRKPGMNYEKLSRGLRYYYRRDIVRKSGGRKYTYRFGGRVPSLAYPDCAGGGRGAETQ
# Outline: as §1
# ELF3 = target: T5, ELF3 (Homo sapiens, UniProt P78545 1-371); settings: protein: recombinant; tags: N-terminal GST; dsDNA, one strand shown
# T5 sequence: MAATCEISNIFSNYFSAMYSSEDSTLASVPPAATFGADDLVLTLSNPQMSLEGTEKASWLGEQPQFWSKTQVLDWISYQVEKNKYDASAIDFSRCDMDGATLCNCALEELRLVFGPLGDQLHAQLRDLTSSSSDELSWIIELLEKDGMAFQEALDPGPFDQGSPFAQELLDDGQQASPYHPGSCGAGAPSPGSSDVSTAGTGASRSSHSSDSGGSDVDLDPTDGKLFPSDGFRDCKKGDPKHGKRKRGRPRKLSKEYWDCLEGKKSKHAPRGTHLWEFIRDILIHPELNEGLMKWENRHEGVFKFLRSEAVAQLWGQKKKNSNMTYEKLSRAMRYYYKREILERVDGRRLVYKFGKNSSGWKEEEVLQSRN
# Outline: as §1
# CRX = CRX (Homo sapiens, UniProt O43186 1-299); settings: protein: recombinant; tags: N-terminal GST; dsDNA, one strand shown
# Outline: as §1
# ETV1 = ETV1 (Homo sapiens, UniProt P50549 1-477); settings: protein: recombinant; tags: N-terminal GST; dsDNA, one strand shown
# Outline: as §1
# ERF = target: T6, ERF (Homo sapiens, UniProt P50548 1-548); settings: protein: recombinant; tags: N-terminal GST; dsDNA, one strand shown
# T6 sequence: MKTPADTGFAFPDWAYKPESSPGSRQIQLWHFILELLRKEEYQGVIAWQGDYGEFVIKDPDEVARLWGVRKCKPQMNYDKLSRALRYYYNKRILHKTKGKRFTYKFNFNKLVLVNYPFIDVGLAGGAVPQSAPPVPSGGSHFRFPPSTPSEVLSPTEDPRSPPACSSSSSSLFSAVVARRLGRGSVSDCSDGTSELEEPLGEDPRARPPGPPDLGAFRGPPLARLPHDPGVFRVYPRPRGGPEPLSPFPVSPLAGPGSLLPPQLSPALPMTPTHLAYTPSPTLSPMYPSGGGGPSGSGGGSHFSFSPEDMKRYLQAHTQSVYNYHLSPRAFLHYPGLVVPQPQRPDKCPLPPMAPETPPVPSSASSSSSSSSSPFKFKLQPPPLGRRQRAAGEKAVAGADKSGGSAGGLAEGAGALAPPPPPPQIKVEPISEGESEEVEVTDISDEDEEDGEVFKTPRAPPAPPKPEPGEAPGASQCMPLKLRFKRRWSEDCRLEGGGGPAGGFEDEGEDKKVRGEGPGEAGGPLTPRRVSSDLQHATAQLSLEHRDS
# Outline: as §1
# ETV3L = target: T7, ETV3L (Homo sapiens, UniProt Q6ZN32 1-361); settings: protein: recombinant; tags: N-terminal GST; dsDNA, one strand shown
# T7 sequence: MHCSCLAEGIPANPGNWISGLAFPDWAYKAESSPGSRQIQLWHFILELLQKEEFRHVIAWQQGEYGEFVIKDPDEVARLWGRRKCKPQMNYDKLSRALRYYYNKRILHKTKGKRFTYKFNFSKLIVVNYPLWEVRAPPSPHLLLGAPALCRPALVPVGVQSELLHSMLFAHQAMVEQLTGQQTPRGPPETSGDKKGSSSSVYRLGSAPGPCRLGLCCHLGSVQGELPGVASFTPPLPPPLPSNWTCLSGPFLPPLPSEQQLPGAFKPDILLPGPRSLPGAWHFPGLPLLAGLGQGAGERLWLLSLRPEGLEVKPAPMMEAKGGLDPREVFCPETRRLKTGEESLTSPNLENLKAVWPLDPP
# Outline: as §1
# ETS2 = target: T8, ETS2 (Homo sapiens, UniProt P15036 1-469); settings: protein: recombinant; tags: N-terminal GST; dsDNA, one strand shown
# T8 sequence: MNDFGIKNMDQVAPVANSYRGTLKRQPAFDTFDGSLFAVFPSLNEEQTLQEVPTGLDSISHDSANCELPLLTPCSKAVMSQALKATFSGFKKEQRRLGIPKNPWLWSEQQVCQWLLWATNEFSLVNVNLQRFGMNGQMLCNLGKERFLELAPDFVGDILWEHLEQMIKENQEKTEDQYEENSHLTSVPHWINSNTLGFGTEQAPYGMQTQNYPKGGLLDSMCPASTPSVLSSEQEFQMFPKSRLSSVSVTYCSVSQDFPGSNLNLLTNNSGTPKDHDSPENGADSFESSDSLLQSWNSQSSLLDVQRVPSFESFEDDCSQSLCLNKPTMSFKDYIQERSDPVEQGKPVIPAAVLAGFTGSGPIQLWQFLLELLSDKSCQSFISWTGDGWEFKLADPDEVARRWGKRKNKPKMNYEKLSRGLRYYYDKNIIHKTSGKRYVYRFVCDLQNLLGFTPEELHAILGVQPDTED
# Outline: as §1
# SPDEF = target: T9, SPDEF (Homo sapiens, UniProt O95238 1-335); settings: protein: recombinant; tags: N-terminal GST; dsDNA, one strand shown
# T9 sequence: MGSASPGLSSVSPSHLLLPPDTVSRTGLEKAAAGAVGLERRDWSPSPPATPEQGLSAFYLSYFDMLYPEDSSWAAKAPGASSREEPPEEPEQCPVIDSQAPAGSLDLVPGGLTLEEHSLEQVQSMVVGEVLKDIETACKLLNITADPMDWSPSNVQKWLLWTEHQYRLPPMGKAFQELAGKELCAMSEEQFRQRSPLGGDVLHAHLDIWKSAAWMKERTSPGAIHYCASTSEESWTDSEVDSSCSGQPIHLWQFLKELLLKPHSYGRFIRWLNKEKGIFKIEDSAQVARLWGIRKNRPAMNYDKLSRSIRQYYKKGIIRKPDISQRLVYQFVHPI
# Outline: as §1
# ETV7 = target: T10, ETV7 (Homo sapiens, UniProt Q9Y603 1-341); settings: protein: recombinant; tags: N-terminal GST; dsDNA, one strand shown
# T10 sequence: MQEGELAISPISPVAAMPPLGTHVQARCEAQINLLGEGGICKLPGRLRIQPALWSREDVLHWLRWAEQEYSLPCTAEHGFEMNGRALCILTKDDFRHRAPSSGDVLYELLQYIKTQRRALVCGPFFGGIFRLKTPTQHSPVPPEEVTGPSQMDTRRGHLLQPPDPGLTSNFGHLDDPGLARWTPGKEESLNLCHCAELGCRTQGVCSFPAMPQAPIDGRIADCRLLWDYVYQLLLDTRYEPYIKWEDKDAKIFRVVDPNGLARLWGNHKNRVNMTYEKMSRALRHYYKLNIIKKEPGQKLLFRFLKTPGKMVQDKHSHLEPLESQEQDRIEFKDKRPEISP
# Outline: as §1
# ELF5 = target: T11, ELF5 (Homo sapiens, UniProt Q9UKW6-2 1-255); settings: protein: recombinant; tags: N-terminal GST; dsDNA, one strand shown
# T11 sequence: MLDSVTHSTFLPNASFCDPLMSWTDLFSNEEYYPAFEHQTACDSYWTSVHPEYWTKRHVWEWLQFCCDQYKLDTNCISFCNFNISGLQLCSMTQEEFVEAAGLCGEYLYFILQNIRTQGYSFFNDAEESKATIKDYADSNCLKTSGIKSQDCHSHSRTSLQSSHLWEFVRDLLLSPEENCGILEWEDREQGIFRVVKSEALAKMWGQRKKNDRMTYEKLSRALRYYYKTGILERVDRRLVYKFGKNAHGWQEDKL
# Outline: as §1
# ETV3 = target: T12, ETV3 (Homo sapiens, UniProt P41162-2 1-143); settings: protein: recombinant; tags: N-terminal GST; dsDNA, one strand shown
# T12 sequence: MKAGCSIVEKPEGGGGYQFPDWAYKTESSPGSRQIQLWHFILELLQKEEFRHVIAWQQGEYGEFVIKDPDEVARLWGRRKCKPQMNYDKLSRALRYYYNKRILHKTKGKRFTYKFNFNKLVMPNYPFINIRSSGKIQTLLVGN
# Outline: as §1
# ETV6 = ETV6 (Homo sapiens, UniProt P41212 1-452); settings: protein: recombinant; tags: N-terminal GST; dsDNA, one strand shown
# Outline: as §1
# ELF4, sequence (Q99607 whole entry): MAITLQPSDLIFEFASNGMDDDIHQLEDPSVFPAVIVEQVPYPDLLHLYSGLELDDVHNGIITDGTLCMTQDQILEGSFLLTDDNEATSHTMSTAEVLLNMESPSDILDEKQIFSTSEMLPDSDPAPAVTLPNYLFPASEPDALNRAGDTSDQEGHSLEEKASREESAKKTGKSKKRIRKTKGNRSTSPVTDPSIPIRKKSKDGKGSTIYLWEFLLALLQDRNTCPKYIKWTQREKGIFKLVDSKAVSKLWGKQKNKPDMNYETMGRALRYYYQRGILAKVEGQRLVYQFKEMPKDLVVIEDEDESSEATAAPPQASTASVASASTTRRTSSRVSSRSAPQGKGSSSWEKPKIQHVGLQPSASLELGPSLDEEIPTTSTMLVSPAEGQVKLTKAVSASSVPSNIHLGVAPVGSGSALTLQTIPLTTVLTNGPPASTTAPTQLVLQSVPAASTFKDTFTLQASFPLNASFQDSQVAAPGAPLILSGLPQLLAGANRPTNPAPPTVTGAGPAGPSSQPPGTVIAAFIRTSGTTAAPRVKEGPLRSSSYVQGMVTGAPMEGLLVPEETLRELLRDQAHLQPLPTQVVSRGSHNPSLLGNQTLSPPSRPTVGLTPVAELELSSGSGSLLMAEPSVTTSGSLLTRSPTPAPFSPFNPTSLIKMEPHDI
# ETV6, sequence (P41212 whole entry): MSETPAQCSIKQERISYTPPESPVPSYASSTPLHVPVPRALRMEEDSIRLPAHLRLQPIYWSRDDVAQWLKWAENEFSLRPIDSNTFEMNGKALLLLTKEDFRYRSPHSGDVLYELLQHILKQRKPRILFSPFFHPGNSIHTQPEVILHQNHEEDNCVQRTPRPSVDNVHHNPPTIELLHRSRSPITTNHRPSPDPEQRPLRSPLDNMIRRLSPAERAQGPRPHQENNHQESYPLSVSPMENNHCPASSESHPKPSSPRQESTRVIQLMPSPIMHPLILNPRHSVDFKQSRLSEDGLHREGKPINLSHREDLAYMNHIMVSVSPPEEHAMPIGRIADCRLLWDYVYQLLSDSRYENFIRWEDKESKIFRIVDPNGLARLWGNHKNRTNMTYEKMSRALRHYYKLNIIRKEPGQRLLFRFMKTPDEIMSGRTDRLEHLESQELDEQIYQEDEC
# CRX, sequence (O43186 whole entry): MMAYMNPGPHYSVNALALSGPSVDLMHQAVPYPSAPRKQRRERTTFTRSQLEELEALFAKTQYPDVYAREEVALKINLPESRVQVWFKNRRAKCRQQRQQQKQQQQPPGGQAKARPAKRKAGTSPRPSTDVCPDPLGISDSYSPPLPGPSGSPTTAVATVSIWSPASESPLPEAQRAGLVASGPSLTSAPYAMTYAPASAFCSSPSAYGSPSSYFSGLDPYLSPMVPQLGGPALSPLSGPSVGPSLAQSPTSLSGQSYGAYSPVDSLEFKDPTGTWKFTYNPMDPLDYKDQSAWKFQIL
# ETV1, sequence (P50549 whole entry): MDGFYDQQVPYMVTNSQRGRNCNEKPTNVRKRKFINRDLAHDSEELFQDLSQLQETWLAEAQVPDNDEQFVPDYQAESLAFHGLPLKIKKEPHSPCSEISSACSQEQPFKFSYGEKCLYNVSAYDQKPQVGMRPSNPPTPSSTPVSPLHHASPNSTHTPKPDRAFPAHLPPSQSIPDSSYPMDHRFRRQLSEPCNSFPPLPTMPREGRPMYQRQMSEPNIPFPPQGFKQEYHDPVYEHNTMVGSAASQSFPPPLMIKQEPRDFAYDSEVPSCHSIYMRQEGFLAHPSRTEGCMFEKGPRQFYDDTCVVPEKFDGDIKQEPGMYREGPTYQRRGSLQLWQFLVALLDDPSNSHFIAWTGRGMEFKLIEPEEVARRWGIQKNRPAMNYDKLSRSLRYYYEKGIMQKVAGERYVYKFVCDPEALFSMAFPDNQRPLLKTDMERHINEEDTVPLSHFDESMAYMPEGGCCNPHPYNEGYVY
# HSF1, sequence (Q00613 whole entry): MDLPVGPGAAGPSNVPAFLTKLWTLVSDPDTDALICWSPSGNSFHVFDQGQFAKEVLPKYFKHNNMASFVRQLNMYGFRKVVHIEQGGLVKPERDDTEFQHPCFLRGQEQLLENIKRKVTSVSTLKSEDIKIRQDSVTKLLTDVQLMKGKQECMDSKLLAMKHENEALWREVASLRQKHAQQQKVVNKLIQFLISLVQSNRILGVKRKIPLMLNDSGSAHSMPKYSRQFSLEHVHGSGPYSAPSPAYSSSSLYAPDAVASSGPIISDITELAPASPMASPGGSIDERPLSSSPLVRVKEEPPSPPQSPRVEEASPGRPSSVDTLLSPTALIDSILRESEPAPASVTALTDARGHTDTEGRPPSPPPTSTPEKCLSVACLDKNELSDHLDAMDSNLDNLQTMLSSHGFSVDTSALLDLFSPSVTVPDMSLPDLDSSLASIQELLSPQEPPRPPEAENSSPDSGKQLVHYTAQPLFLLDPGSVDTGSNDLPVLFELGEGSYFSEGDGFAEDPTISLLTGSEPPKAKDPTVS
# ETV5, sequence (P41161 whole entry): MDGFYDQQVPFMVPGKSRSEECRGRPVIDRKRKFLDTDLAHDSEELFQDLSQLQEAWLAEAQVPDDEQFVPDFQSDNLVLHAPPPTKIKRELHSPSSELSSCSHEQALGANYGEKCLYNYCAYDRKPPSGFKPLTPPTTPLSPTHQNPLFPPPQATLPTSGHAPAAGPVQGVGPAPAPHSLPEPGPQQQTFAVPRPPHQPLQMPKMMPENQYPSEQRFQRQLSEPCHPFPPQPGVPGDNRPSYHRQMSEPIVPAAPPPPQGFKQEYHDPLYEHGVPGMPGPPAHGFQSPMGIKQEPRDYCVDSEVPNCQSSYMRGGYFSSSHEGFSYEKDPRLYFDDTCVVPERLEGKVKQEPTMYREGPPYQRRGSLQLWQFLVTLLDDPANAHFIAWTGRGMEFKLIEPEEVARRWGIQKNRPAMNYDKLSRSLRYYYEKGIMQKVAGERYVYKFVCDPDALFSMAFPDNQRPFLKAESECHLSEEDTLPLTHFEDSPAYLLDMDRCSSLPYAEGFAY
sequence,measurement,setting,value
CTAGTT,binding signal,FEV,"1.23 fold enrichment (6-mer frequency, TF over GST control)"
same,binding signal,ETV5,"1.31 fold enrichment (6-mer frequency, TF over GST control)"
same,binding signal,HSF1,"1.51 fold enrichment (6-mer frequency, TF over GST control)"
same,binding signal,SPIC,"1.47 fold enrichment (6-mer frequency, TF over GST control)"
same,binding signal,ELF4,"1.35 fold enrichment (6-mer frequency, TF over GST control)"
same,binding signal,ELK4,"1.54 fold enrichment (6-mer frequency, TF over GST control)"
same,binding signal,ETV2,"1.32 fold enrichment (6-mer frequency, TF over GST control)"
same,binding signal,ELF3,"1.38 fold enrichment (6-mer frequency, TF over GST control)"
same,binding signal,CRX,"1.16 fold enrichment (6-mer frequency, TF over GST control)"
same,binding signal,ETV1,"1.35 fold enrichment (6-mer frequency, TF over GST control)"
same,binding signal,ERF,"1.34 fold enrichment (6-mer frequency, TF over GST control)"
same,binding signal,ETV3L,"1.23 fold enrichment (6-mer frequency, TF over GST control)"
same,binding signal,ETS2,"1.38 fold enrichment (6-mer frequency, TF over GST control)"
same,binding signal,SPDEF,"1.29 fold enrichment (6-mer frequency, TF over GST control)"
same,binding signal,ETV7,"1.28 fold enrichment (6-mer frequency, TF over GST control)"
same,binding signal,ELF5,"1.22 fold enrichment (6-mer frequency, TF over GST control)"
same,binding signal,ETV3,"1.19 fold enrichment (6-mer frequency, TF over GST control)"
same,binding signal,ETV6,"1.3 fold enrichment (6-mer frequency, TF over GST control)"
